Screening data: PubChem, The Scripps Research Institute Molecular Screening Center
GPR151 activ: activates the human receptor GPR151. PathHunter beta-arrestin GPR151 cells, luminescence. activation, % at 11.2 µM. actives 1% (n = 650,000). AID 1508602; in the data active means activation above about 4.9%
Target sequence (Q8TDV0 whole entry, looked up): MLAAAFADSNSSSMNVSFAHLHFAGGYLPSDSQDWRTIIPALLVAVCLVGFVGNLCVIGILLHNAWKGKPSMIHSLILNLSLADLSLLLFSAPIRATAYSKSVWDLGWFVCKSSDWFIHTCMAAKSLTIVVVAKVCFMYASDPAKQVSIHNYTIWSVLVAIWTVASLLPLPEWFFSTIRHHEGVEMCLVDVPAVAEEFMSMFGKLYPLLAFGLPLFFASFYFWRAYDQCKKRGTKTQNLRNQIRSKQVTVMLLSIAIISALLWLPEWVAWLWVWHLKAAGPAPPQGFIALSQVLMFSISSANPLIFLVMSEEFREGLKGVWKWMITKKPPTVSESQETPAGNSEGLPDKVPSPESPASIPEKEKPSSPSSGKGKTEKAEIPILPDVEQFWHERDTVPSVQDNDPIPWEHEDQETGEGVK
TEAD-YAP inh: TEAD-YAP interaction inhibition. AID 1259422. actives 1.4% (n = 640,000). inhibition, % at 9.12 µM. HEK-TIYL cells, TEAD-Gal4/YAP UAS-luciferase luminescence; in the data active means inhibition above about 32%
FBW7 act: human FBW7 E3 ligase activation, primary screen; normalized activity (activation), % at 26.1 µM; Q969H0; AlphaScreen FBW7–phospho-cyclin E peptide binding, activator screen; actives 0.13% (n = 650,000); AID 1259310; in the data active means normalized activity above about 1.9%;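 further: purified mutant Fbw7 with reduced substrate affinity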
MITF inh: blocks human microphthalmia-associated transcription factor; inhibition, % at 2.6 µM; AlphaScreen MITF homodimerization, bead proximity signal; AID 1259374; actives 0.91% (n = 650,000); in the data active means inhibition above about 50%
MITF inh conf: human MITF inhibition, confirmation; shares compounds with MITF inh; AlphaScreen MITF homodimerization, biotin/His-MITF beads; inhibition, % at 2.6 µM; actives 16% (n = 4,700);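 active means inhibition above a cutoff derived from the DMSO control wells, cut at about 28% in these data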;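 further: inhibitors lower the bead chemiluminescence by keeping MITF from dimerizing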
AlphaScreen DR: optically interferes with AlphaScreen signal in dose response. shares compounds with MITF inh. AlphaScreen optical interference counterscreen, cell-free. IC50, µM. actives 6% (n = 480); call rule not given here
AS interf ctr: AlphaScreen optical interference, counter-screen; shares compounds with MITF inh; AID 1259376; inhibition, % at 2.6 µM; LysRS AlphaScreen counterscreen, signal interference, triplicate; actives 7.6% (n = 4,700);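 active means inhibition above a cutoff derived from the DMSO control wells, cut at about 30% in these data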
Of the large screens only hits and unclear results are named; the others gave an inactive call (follow-up assays come after a bar, where shown). In the library only some 3.4% were active in any assay of this set; here they are far more common.

O=C(Nc1ccccc1C(=O)Nc1ccccc1F)c1ccco1	none
COc1ccc2cc3c(N)nn(C(=O)c4cccc([N+](=O)[O-])c4)c3nc2c1	none
Cc1ccc(C(=O)C2=C(O)C(=O)N(Cc3cccnc3)C2c2ccc(Br)cc2)o1 (stereo not drawn)	none
Cc1cccc(NC(c2cccc(O)c2)c2ccc3ccc(C)nc3c2O)n1 (stereo not drawn)	none
NCCC(=O)NC(c1ccc(Cl)cc1)c1nc2ccc(-c3cn[nH]c3)cc2c(=O)[nH]1 (stereo not drawn)	none
COCCn1c2c(c(=O)[nH]c1=O)C(c1ccc(Cl)cc1)C1=C(N2)c2ccccc2C1=O (stereo not drawn)	none
CCOc1c(O)ccc(/C=C2\C(=O)Nc3ccc(Br)cc32)c1[N+](=O)[O-]	MITF inh 65 | MITF inh conf inactive | AS interf ctr inactive
CCN1CCN(CCCOc2ccc(Cl)cc2Br)CC1	MITF inh 68.1 | MITF inh conf inactive | AS interf ctr inactive
COCCN1C(=O)CC(C(=O)OC)C12CCN(C(=O)CCc1cc(C)cc(C)c1)CC2 (stereo not drawn)	none
O=S(=O)(/C=C/c1ccccc1)N1CCN(CC(O)COc2ccccc2F)CC1 (stereo not drawn)	MITF inh 60 | MITF inh conf inactive | AS interf ctr inactive
CCC(C)OC(=O)C1=C(C)NC2=C(C(=O)CC(c3ccccc3)C2)C1c1cc(OC)c(OC)cc1Br (stereo not drawn)	MITF inh 63 | MITF inh conf inactive | AS interf ctr inactive
COc1ccccc1CN1CCC(C(=O)N2CCN(Cc3ccccc3)CC2)CC1	MITF inh 52 | MITF inh conf inactive | AS interf ctr inactive
c1ccc2cc(CN3CCOCC3)ccc2c1	none
Cc1cccc(N2CCN(C(=O)/C=C\C(=O)O)CC2)c1C	MITF inh 69 | MITF inh conf 54 | AlphaScreen DR inactive | AS interf ctr inactive
COc1ccc(-c2nc(Nc3cc(OC)c(OC)c(OC)c3)c3ncn(Cc4ccc(C(F)(F)F)cc4)c3n2)cn1	none
NC(=O)CSc1nnc2c3ccccc3n(CCc3ccccc3)c2n1	MITF inh 52.7 | MITF inh conf inactive | AS interf ctr inactive
O=C1N[C@@H](Cc2ccc(O)cc2)C(=O)N2CCN(C(=O)Oc3ccc(F)cc3)C[C@H]12	none
COc1cc(/C=C2/N=C(c3cccc(Cl)c3Cl)OC2=O)cc(Br)c1OC(C)=O	MITF inh 79.9 | MITF inh conf inactive | AS interf ctr inactive
COc1ccc(C2Oc3c(OC)cccc3C3CC(c4ccco4)=NN32)cc1 (stereo not drawn)	none
O=C(c1ccccc1)N1CCN(CC(O)COCc2ccccc2)CC1 (stereo not drawn)	MITF inh 56 | MITF inh conf inactive | AS interf ctr inactive
CCN(CCN(C)C)Cc1ccc(Cl)c(Cl)c1	MITF inh 54.1 | MITF inh conf inactive | AS interf ctr inactive
CCc1ccc2nc(SCC(=O)Nc3nc(C)c(C)s3)c(C#N)cc2c1	MITF inh 84 | MITF inh conf inactive | AS interf ctr 56
COc1cccc(OC)c1C(=O)N1CCN(Cc2ccc(Br)cc2)CC1	MITF inh 64 | MITF inh conf inactive | AS interf ctr inactive
COc1ccc(-c2ccc(C3C(C#N)=C(N)Oc4[nH]c(=S)[nH]c(=O)c43)o2)cc1 (stereo not drawn)	none
CCCn1c(-c2ccc(OC)cc2)nc2c(c(=O)c3ccccc3n2C)c1=O	MITF inh 90 | MITF inh conf inactive | AS interf ctr inactive
Cc1cc2nc(-c3ccc(C)c(NC(=O)c4cccs4)c3)oc2cc1C	none
COc1ccc(C(=O)N2CCN(Cc3ccc(C(F)(F)F)cc3)CC2)cc1OC	TEAD-YAP inh 49, MITF inh 51 | MITF inh conf inactive | AS interf ctr inactive
C=CCc1cc(OC)ccc1OCCN1CC(C)OC(C)C1 (stereo not drawn)	MITF inh 63.9 | MITF inh conf inactive | AS interf ctr 36.5
O=C1CN(S(=O)(=O)c2ccc(Cl)s2)CC(=O)N1CCc1ccccc1	none
COCCNC(=S)NNC(=O)c1cc(Cl)ccc1OC	MITF inh 63 | MITF inh conf inactive | AS interf ctr inactive
CCOC(=O)C1CCN(S(=O)(=O)c2ccc3[nH]c(=O)ccc3c2)CC1	none
Cc1cc(C)nc(NS(=O)(=O)c2ccc(N3C(=O)C=CC3=O)cc2)n1	MITF inh 61 | MITF inh conf 37 | AlphaScreen DR inactive | AS interf ctr inactive
Nc1nc(Nc2ccc(N3CCOCC3)cc2)cc(-c2csc3ccccc23)n1	none
Cc1cc(Cl)cc(Cl)c1OCCOCCNCCN	MITF inh 65 | MITF inh conf inactive | AS interf ctr inactive
CCN1CCN(CC(=O)Nc2ccc(N3CCCCC3)cc2)CC1	MITF inh 81 | MITF inh conf inactive | AS interf ctr inactive
C=CCc1cc(C)ccc1OCCCCn1ccnc1	MITF inh 74 | MITF inh conf 35 | AlphaScreen DR inactive | AS interf ctr inactive
CCCC(=O)NC(=S)Nc1ccccc1[N+](=O)[O-]	none
CC1(C)CC(=O)c2cc(C(N)=O)c(=O)n(-c3ccc(Cl)cc3)c2C1	none
COc1ccc(CCNc2nc(-c3cccc(C(C)=O)c3)nc3c2ncn3-c2ccsc2)cc1	none
